Cruzain inh noDet: cruzain (T. cruzi) inhibition without detergent. Potency, µM, without a hit: max response, negative = inhibition, most hits filed as inhibitors. AID 1476. hit rate 2.3% among 200,000. purified cruzain, Z-FR-AMC fluorescence, no detergent;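 note: plate controls were enzyme without inhibitor for no effect and buffer without enzyme for full effect; nearly all actives have a fitted effect of over 40% in size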
Target sequence (P25779 123-467 limits assumed): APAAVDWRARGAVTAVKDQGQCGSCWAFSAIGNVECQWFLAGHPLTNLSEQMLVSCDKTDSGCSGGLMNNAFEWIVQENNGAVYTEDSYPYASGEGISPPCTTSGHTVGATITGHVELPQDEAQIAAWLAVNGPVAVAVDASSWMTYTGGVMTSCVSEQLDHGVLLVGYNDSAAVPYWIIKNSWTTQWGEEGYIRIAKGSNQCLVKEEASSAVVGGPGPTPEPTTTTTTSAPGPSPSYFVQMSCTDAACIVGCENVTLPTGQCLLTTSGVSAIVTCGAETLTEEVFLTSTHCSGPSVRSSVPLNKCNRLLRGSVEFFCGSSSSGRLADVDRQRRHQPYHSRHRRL
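Detergent-free condition (0.00005% Triton X-100) in acetate buffer pH 5.5 with DTT. 1.5 nM enzyme and compound were pre-mixed 15 min, then 2 uM Z-FR-AMC substrate added; reaction progress from fluorescence change between first and third reads (60 s).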
Cruzain Triton: cruzain (T. cruzi) inhibition with detergent. purified cruzain, Z-FR-AMC fluorescence, 0.01% Triton. Potency, µM, inactives show max response, negative = inhibition, most hits filed as inhibitors. hit rate 0.43% among 200,000. P25779;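 note: plate controls were neutral wells for no effect and buffer without enzyme for full effect; nearly all actives have a fitted effect of over 40% in size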
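Enzyme 1.5 nM, Z-FR-AMC 2 uM, NaOAc 100 mM pH 5.5, DTT 5 mM, Triton X-100 0.01%; 15 min RT compound preincubation; kinetic ex360/em450, 60 s delta.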
Active calls of the source: *; ? = inconclusive. Shown are actives, neighbours in structure and some others; about 2.5% of the full set was active somewhere. Calls come from the whole dose curve; as a rule, active = well fitted curve in the direction sought with a large enough effect; inconclusive = small, poorly fitted or top-dose-only effect, or another doubt; inactive = no such curve, though single readings can be large; an effect the other way counts as inactive or inconclusive. Potency is the fitted concentration of half-maximal effect.

SMILES | Cruzain inh noDet | Cruzain Triton
CCc1ccc(NCc2cc3cc4c(cc3n(CC(=O)Nc3ccc(Cl)cc3)c2=O)OCO4)cc1 | 16µM* | -1%
CCOC(=O)CNC(=O)O[C@@H]1C(=O)c2cc(Br)ccc2O[C@H]1c1cccc(OC)c1 | -5% | 0%
O=C(Nc1cccc(NC(=O)c2ccccc2Cl)c1)c1cccc(Br)c1 | 7.9µM* | 2%
O=[As](O)(O)c1ccc(N=Nc2ccc([As](=O)(O)O)cc2)cc1 | 2% | -2%
CC(/C=N/N1CCN(c2ccc(C)cc2)CC1)=C\c1ccccc1 | -29% | -1%
CCOc1ccc(CNC(=O)c2cccn2-c2nnc(N3CCCCC3)s2)cc1OC | -10% | -2%
OC1CCN(c2c3c(nc4cc(-c5cccc(F)c5)nn24)CCCC3)CC1 | -5% | -10%
CSc1cc2c(cc1C(F)(F)F)N(C(=O)Nc1cccnc1)CC2 | 7.9µM* | 1%
CCc1cc2c(-c3ccccc3)cc(=O)oc2cc1OC(=O)c1cccs1 | -2% | 3%
N=C1CCC[C@@H]1C(=S)SCCC(N)=O | 2% | 4%
NCCCCCc1cnc[nH]1 | -4% | -1%
COc1ccc(CCNC(=O)c2c(Nc3ccccc3C)sc(C(=O)c3ccccc3)c2N)cc1OC | ? | -2%
Cc1cccc(OCCSc2nc3ccc(NC(=O)c4cccs4)cc3s2)c1 | -7% | -1%
COC(=O)c1ccc(NC(=O)CC2C(=O)N(c3ccc(C)cc3)C(=O)N2Cc2ccc(OC)cc2)cc1 (stereo unspecified) | ? | -2%
CCOc1ccccc1NC(=O)Nc1cc(C(=O)NCc2ccc(C)cc2)ccc1N1CCCC1 | -4% | -2%
CCOc1ccc(C2Nc3ccc4ccccc4c3-c3c2c(=O)oc2ccccc32)cc1 (stereo unspecified) | 7.9µM* | -13%
Cc1ccc(Nc2sc(C(=O)c3ccccc3)c(N)c2S(=O)(=O)c2ccccc2)cc1Cl | 4µM* | -5%
CCOC(=O)c1cc2cc3ccccc3cc2[nH]1 | 25µM* | -6%
CCCc1cc(COC)c(C#N)c(=O)[nH]1 | 2% | -3%
Oc1c(C(c2ccccc2Cl)N2CCCC2)sc2nc(-c3ccco3)nn12 (stereo unspecified) | -14% | -1%
CCc1cc2cc(C)ccc2nc1SCC(=O)Nc1cc(C)on1 | -12% | 2%
CCOc1ccc2nc(NC(=O)CS(=O)(=O)c3ccc(C)cc3)sc2c1 | ? | -8%
Nc1c(S(=O)(=O)O)cc(Nc2cccc(S(N)(=O)=O)c2)c2c1C(=O)c1ccccc1C2=O | 17% | -7%
O=S(=O)(NCc1nc2cccnc2n1Cc1ccccc1Cl)c1ccc(F)c(Cl)c1 | -2% | -6%
COc1ccc(CCNC(=O)c2c(C)nn(-c3ccc(F)cc3)c2-n2cccc2)c(OC)c1OC | ? | -7%
SMILES | Cruzain inh noDet | Cruzain Triton
N=P(N1CCOCC1)(N1CCOCC1)C12CC3CC(CC(C3)C1)C2 | 25µM* | 28µM*
CCc1ccc(-n2c(=O)c3sc4ccccc4c3n(CC(=O)N3CCCC3)c2=O)cc1 | 4% | -2%
CC(C)OCCCNC(=O)C(=O)Nc1ccc2nc3n(c(=O)c2c1)CCCCC3 | 3% | -5%
COc1ccc(N(C)S(=O)(=O)c2cccc(C(=O)OC(C(=O)Nc3cc(C)cc(C)c3)c3ccccc3)c2)cc1 (stereo unspecified) | 10µM* | 3%
CSc1nc(N)nc(SCC(=O)C23CC4CC(CC(C4)C2)C3)c1C#N | -16% | -4%
COc1ccc(S(=O)(=O)c2c(C(=O)c3ccc(C)c(C)c3)cnc3ccc(F)cc23)cc1 | 13µM* | -3%
Cc1c(Cl)cccc1N/C(SCC(=O)N1CCCCCC1)=C(/C#N)c1nc2ccccc2s1 | 10µM* | -5%
CC1=C(c2ccc(C(C)C)cc2)S(=O)(=O)N=C1N1CCN(c2ccccc2F)CC1 | 10% | -3%
CN1CCN(c2oc(/C=C/c3ccc(F)cc3)nc2C#N)CC1 | 25µM* | 25µM*
Cc1ccc(-n2c(SCC(N)=O)nc3c(oc4ccccc43)c2=O)cc1C | 3% | -4%
COC(=O)c1c(C(=O)OC)c(C)n(Cc2ccco2)c1C | 1% | 4%
Cc1ccc(S(=O)(=O)N2CCc3cc(C(=O)Nc4c(F)cccc4F)ccc32)cc1 | ? | -1%
CCc1ccccc1NC(=O)Nc1nnc(N(C)Cc2ccccc2)s1 | -8% | -7%
Cc1ccc(NC(=S)/N=C(\N)Nc2nc(C)c3ccccc3n2)cc1C | ? | -2%
CC1CCN(c2nc3ccccc3nc2C(C#N)C(=O)NC2CCCCC2)CC1 (stereo unspecified) | 20µM* | -4%
Nc1c(OCC(=O)O)ccc2cc(S(=O)(=O)O)ccc12 | 2% | -2%
Cc1ccc(NC(=[OH+])c2cc3ccccc3cc2O)c(C)c1.Cc1ccc(NC(=[OH+])c2cc3ccccc3cc2O)c(C)c1.[Ni] | 30% | 5%
COC(=O)c1ccc(C23CC4(C2)[C@H](CN(Cc2ccc(-c5ccccc5)cc2)[C@@H]4c2ccccc2)C3c2ccccc2)cc1 (stereo partly specified) | 7.9µM* | 2%
CC#N | -9% | 2%

Assay outcomes: PubChem BioAssay, National Center for Advancing Translational Sciences (NCATS)
